# Measured values published in PMC7862700, “An all-to-all approach to the identification of sequence-specific readers for epigenetic DNA modifications on cytosine”.
# Tests used:
# Assay in all cases: DAPPL (digital affinity profiling via proximity ligation, sequencing); 10 mM Tris-HCl pH 7.5, 50 mM NaCl, 1 mM DTT, 4% glycerol, room temperature, 30 min; GST-TFs on glutathione beads, 16-mer random dsDNA library, 0.1% formaldehyde crosslink after washing; high values mean tight binding
# FLI1 = biological target: T1, FLI1 (Homo sapiens, UniProt Q01543 1-452); settings: protein: recombinant; tags: N-terminal GST; dsDNA, one strand shown
# T1 sequence: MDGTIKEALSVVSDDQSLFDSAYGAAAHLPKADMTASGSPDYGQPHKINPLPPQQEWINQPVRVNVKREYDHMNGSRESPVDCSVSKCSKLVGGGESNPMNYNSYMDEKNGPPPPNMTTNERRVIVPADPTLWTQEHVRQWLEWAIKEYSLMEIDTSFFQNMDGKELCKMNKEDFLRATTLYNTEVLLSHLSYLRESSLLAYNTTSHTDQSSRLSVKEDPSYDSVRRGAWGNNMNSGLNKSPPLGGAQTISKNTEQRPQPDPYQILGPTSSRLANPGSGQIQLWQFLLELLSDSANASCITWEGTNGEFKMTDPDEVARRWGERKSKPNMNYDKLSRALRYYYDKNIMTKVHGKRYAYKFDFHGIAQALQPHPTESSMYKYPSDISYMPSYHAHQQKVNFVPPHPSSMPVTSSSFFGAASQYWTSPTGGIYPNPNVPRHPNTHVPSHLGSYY
# Procedure, shortened: (§1)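 Pools were built from human transcription factors expressed in yeast as GST fusions, captured on glutathione beads and DNA-barcoded, along with a tag-only sample. Incubation with 200 nmole of a 16-mer random double-stranded DNA library lasted 30 min at room temperature in Tris/NaCl/DTT/glycerol buffer, and was followed by washing, 0.1% formaldehyde crosslinking, proximity ligation, PCR amplification and Illumina NextSeq500 sequencing. Binding signal is the quotient of each hexamer's read frequency for a factor and its frequency for the tag-only sample.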
# ELK1 = biological target: T2, ELK1 (Homo sapiens, UniProt P19419 1-428); settings: protein: recombinant; tags: N-terminal GST; dsDNA, one strand shown
# T2 sequence: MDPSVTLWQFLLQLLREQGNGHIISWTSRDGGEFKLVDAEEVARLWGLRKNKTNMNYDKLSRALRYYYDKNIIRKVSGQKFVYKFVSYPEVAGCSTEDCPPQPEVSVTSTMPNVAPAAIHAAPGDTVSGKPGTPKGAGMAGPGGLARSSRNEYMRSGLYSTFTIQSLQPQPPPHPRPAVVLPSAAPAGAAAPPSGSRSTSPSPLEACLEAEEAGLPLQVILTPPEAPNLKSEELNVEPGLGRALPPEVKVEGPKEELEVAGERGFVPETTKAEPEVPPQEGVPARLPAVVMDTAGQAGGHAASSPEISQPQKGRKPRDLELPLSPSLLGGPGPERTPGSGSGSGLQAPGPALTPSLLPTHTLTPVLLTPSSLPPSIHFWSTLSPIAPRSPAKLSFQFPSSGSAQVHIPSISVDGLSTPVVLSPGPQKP
# Procedure, shortened: as §1
# GABPA = biological target: T3, GABPA (Homo sapiens, UniProt Q06546 1-454); settings: protein: recombinant; tags: N-terminal GST; dsDNA, one strand shown
# T3 sequence: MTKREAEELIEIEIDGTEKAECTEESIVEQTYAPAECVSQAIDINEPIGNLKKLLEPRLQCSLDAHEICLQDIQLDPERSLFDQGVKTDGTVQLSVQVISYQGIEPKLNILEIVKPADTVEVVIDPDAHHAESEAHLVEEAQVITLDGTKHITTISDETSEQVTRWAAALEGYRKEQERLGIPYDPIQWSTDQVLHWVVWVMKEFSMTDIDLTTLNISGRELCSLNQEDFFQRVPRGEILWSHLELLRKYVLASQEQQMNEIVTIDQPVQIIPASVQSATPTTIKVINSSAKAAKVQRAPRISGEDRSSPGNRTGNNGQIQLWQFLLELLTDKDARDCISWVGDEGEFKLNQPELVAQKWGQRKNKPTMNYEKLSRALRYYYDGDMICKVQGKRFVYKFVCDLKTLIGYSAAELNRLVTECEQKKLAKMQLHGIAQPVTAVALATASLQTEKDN
# Procedure, shortened: as §1
# ERG = biological target: T4, ERG (Homo sapiens, UniProt P11308 1-479); settings: protein: recombinant; tags: N-terminal GST; dsDNA, one strand shown
# T4 sequence: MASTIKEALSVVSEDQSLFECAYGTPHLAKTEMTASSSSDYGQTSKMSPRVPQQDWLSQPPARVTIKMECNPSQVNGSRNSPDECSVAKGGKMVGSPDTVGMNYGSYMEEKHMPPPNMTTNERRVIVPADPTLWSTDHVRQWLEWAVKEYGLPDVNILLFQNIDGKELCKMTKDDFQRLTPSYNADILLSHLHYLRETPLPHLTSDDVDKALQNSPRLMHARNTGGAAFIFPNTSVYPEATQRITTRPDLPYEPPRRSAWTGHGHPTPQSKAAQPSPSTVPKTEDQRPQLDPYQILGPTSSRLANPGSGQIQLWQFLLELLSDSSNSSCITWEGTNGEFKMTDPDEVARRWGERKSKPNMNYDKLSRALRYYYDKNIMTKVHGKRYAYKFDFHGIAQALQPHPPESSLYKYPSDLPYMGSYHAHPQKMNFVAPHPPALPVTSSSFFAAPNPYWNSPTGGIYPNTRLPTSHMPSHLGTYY
# Procedure, shortened: as §1
# ELF1 = ELF1 (Homo sapiens, UniProt P32519 1-619); settings: protein: recombinant; tags: N-terminal GST; dsDNA, one strand shown
# Procedure, shortened: as §1
# EHF = biological target: T5, EHF (Homo sapiens, UniProt Q9NZC4 1-300); settings: protein: recombinant; tags: N-terminal GST; dsDNA, one strand shown
# T5 sequence: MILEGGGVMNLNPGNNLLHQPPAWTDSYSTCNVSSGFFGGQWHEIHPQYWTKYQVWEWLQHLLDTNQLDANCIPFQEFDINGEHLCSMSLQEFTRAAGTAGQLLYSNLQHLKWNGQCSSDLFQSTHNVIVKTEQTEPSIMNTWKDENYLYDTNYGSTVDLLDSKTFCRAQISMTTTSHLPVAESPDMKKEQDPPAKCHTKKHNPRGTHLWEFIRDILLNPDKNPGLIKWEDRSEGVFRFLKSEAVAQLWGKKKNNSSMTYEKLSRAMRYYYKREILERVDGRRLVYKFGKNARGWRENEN
# Procedure, shortened: as §1
# SPI1 = SPI1 (Homo sapiens, UniProt P17947 1-270); settings: protein: recombinant; tags: N-terminal GST; dsDNA, one strand shown
# Procedure, shortened: as §1
# SPIB = SPIB (Homo sapiens, UniProt Q01892 1-262); settings: protein: recombinant; tags: N-terminal GST; dsDNA, one strand shown
# Procedure, shortened: as §1
# ELK3 = biological target: T6, ELK3 (Homo sapiens, UniProt P41970 1-407); settings: protein: recombinant; tags: N-terminal GST; dsDNA, one strand shown
# T6 sequence: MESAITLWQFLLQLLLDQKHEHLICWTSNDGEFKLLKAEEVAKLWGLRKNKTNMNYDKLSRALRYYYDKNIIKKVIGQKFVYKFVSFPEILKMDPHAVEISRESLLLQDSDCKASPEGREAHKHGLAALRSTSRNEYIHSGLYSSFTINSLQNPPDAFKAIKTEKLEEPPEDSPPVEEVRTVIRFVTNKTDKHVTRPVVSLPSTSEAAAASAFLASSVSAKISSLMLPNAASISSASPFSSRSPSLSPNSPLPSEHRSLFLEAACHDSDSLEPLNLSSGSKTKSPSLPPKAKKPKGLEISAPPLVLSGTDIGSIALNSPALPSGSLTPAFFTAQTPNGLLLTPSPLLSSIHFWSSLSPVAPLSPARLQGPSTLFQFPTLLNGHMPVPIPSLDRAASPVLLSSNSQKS
# Procedure, shortened: as §1
# FEV = biological target: T7, FEV (Homo sapiens, UniProt Q99581 1-238); settings: protein: recombinant; tags: N-terminal GST; dsDNA, one strand shown
# T7 sequence: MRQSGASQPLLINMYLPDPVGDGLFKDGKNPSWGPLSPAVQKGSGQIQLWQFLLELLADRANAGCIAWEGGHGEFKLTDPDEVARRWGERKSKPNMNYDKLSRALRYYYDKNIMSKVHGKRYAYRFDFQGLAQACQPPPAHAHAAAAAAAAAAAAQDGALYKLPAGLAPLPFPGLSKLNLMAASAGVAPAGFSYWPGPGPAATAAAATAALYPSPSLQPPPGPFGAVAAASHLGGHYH
# Procedure, shortened: as §1
# ETV5 = ETV5 (Homo sapiens, UniProt P41161 1-510); settings: protein: recombinant; tags: N-terminal GST; dsDNA, one strand shown
# Procedure, shortened: as §1
# HSF1 = HSF1 (Homo sapiens, UniProt Q00613 1-529); settings: protein: recombinant; tags: N-terminal GST; chain copies: 3; dsDNA, one strand shown
# Procedure, shortened: as §1
# SPIC = biological target: T8, SPIC (Homo sapiens, UniProt Q8N5J4 1-248); settings: protein: recombinant; tags: N-terminal GST; dsDNA, one strand shown
# T8 sequence: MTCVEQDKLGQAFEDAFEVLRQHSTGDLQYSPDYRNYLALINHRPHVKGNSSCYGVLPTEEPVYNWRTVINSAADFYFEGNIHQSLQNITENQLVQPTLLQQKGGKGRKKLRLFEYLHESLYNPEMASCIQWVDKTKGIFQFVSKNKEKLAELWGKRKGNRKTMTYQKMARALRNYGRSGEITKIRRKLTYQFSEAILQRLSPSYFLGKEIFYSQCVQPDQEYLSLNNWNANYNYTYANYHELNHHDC
# Procedure, shortened: as §1
# ELF4 = ELF4 (Homo sapiens, UniProt Q99607 1-663); settings: protein: recombinant; tags: N-terminal GST; dsDNA, one strand shown
# Procedure, shortened: as §1
# ELK4 = biological target: T9, ELK4 (Homo sapiens, UniProt P28324-2 1-405); settings: protein: recombinant; tags: N-terminal GST; dsDNA, one strand shown
# T9 sequence: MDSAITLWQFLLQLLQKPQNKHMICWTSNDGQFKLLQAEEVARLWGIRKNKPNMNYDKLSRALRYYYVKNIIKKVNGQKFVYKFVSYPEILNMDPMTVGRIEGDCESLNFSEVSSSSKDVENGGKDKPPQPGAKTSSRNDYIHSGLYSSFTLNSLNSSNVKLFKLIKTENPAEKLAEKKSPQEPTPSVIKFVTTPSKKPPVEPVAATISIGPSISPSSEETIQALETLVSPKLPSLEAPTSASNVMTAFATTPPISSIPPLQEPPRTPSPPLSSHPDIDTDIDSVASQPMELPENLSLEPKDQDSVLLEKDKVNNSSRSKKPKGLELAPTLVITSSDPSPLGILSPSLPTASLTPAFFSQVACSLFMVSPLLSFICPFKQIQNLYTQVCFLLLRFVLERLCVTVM
# Procedure, shortened: as §1
# ETV2 = biological target: T10, ETV2 (Homo sapiens, UniProt O00321 1-342); settings: protein: recombinant; tags: N-terminal GST; dsDNA, one strand shown
# T10 sequence: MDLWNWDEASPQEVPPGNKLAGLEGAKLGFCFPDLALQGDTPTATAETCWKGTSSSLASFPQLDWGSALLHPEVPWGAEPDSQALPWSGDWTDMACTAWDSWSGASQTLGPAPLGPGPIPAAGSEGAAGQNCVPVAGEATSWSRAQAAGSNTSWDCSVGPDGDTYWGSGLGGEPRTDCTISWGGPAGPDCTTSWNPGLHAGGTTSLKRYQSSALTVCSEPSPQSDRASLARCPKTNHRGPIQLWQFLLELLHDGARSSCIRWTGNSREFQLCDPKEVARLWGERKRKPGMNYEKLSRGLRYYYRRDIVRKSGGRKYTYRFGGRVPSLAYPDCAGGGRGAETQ
# Procedure, shortened: as §1
# ELF3 = biological target: T11, ELF3 (Homo sapiens, UniProt P78545 1-371); settings: protein: recombinant; tags: N-terminal GST; dsDNA, one strand shown
# T11 sequence: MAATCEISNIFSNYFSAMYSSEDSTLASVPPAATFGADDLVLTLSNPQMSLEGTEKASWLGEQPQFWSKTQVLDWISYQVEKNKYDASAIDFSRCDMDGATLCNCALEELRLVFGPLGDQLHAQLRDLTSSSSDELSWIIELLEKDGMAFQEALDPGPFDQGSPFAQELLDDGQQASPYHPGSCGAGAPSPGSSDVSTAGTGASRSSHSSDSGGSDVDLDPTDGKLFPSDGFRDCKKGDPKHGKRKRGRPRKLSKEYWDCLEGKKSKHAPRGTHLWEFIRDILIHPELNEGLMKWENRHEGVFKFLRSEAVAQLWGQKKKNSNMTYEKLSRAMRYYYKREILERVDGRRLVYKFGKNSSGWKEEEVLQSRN
# Procedure, shortened: as §1
# CRX = CRX (Homo sapiens, UniProt O43186 1-299); settings: protein: recombinant; tags: N-terminal GST; dsDNA, one strand shown
# Procedure, shortened: as §1
# ETV1 = ETV1 (Homo sapiens, UniProt P50549 1-477); settings: protein: recombinant; tags: N-terminal GST; dsDNA, one strand shown
# Procedure, shortened: as §1
# ETV5, sequence (P41161 whole entry): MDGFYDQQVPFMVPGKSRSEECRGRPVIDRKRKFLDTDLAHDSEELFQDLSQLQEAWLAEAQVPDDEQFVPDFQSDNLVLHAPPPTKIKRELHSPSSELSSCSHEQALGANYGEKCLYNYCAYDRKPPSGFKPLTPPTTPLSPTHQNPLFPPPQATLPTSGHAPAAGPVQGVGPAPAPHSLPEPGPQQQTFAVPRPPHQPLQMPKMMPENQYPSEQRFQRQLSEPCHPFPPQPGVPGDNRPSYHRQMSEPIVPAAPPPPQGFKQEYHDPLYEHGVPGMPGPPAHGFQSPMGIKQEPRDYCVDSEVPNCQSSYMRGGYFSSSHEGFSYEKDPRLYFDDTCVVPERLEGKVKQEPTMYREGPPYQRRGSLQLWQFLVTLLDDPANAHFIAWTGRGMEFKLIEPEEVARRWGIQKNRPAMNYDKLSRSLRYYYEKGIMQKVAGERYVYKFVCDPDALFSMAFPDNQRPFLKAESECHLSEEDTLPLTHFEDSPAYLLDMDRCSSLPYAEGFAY
# ETV1, sequence (P50549 whole entry): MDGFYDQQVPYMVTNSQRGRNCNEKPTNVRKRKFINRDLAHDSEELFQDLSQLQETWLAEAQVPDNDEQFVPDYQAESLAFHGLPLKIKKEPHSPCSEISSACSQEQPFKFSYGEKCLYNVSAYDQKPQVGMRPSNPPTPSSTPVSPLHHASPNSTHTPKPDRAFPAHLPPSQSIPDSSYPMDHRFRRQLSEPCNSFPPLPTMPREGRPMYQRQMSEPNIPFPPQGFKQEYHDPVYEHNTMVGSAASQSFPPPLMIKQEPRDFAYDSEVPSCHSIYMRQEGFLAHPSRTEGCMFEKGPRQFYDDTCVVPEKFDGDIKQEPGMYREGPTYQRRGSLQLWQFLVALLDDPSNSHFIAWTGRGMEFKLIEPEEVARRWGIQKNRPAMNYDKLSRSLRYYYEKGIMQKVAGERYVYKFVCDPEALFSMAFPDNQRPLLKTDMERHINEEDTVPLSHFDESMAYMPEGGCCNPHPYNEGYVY
# ELF4, sequence (Q99607 whole entry): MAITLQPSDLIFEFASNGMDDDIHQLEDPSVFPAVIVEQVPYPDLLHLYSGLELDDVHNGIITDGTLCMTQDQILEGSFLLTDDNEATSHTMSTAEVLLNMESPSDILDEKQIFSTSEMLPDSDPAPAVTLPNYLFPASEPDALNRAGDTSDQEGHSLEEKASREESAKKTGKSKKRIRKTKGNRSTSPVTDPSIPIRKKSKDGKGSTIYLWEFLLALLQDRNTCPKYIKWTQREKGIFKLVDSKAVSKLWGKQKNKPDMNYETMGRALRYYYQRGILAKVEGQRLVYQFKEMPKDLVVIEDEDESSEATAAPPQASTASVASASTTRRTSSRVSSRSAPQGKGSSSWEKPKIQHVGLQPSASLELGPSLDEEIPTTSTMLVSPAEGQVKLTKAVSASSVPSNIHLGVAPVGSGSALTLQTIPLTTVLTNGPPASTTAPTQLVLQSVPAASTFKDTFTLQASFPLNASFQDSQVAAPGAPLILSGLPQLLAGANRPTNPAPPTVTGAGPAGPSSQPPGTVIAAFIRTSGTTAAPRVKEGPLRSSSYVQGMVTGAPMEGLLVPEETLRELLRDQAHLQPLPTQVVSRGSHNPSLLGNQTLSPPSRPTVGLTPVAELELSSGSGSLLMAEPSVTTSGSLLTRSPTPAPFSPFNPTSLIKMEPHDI
# SPIB, sequence (Q01892 whole entry): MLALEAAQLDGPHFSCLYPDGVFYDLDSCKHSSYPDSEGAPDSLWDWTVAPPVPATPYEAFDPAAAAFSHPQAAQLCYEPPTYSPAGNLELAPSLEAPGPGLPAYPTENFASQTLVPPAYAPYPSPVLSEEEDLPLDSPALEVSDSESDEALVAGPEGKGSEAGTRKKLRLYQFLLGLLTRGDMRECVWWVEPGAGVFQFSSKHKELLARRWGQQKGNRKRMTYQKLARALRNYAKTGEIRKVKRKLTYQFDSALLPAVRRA
# ELF1, sequence (P32519 whole entry): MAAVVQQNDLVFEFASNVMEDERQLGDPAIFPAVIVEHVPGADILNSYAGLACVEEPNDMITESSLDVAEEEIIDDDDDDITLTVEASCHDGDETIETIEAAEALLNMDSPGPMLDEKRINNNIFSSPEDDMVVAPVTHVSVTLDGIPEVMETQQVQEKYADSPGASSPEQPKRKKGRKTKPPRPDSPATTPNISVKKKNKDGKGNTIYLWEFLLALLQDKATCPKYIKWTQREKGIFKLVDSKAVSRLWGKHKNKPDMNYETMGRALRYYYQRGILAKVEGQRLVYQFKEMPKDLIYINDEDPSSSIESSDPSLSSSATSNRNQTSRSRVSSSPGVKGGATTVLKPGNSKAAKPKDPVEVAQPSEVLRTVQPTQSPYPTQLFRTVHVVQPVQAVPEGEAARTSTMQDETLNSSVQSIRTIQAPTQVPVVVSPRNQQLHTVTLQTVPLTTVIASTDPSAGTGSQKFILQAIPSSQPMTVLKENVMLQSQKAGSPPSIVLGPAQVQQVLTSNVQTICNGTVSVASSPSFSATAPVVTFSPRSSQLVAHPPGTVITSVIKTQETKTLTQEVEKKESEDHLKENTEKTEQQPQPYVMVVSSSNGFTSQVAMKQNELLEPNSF
# CRX, sequence (O43186 whole entry): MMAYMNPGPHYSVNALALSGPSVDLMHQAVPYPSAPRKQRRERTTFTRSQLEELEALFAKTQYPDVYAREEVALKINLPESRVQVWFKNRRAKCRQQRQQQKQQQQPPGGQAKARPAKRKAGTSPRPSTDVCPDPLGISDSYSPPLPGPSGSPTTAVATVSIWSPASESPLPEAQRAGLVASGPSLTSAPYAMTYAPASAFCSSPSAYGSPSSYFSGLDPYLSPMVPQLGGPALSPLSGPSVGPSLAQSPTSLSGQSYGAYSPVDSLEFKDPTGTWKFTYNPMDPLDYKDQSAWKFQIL
# HSF1, sequence (Q00613 whole entry): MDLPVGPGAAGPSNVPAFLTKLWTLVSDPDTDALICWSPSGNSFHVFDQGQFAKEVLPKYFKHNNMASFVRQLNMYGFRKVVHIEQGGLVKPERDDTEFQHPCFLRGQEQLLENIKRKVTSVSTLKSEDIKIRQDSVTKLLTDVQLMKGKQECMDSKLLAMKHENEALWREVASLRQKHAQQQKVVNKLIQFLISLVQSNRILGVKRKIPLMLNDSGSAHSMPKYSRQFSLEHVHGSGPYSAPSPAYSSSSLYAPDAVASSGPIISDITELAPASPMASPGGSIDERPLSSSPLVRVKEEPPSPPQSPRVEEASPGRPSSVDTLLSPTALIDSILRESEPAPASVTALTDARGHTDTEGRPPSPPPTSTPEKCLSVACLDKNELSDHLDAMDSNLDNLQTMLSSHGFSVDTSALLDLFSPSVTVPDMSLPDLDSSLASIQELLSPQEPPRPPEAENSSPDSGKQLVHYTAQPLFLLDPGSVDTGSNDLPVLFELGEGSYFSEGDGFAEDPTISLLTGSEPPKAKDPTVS
sequence,measurement,setting,value
ATGTAT,binding signal,FLI1,"1.34 fold enrichment (6-mer frequency, TF over GST control)"
same,binding signal,ELK1,"1.32 fold enrichment (6-mer frequency, TF over GST control)"
same,binding signal,GABPA,"1.27 fold enrichment (6-mer frequency, TF over GST control)"
same,binding signal,ERG,"1.35 fold enrichment (6-mer frequency, TF over GST control)"
same,binding signal,ELF1,"1.3 fold enrichment (6-mer frequency, TF over GST control)"
same,binding signal,EHF,"1.28 fold enrichment (6-mer frequency, TF over GST control)"
same,binding signal,SPI1,"1.28 fold enrichment (6-mer frequency, TF over GST control)"
same,binding signal,SPIB,"1.32 fold enrichment (6-mer frequency, TF over GST control)"
same,binding signal,ELK3,"1.36 fold enrichment (6-mer frequency, TF over GST control)"
same,binding signal,FEV,"1.31 fold enrichment (6-mer frequency, TF over GST control)"
same,binding signal,ETV5,"1.33 fold enrichment (6-mer frequency, TF over GST control)"
same,binding signal,HSF1,"1.18 fold enrichment (6-mer frequency, TF over GST control)"
same,binding signal,SPIC,"1.25 fold enrichment (6-mer frequency, TF over GST control)"
same,binding signal,ELF4,"1.43 fold enrichment (6-mer frequency, TF over GST control)"
same,binding signal,ELK4,"1.57 fold enrichment (6-mer frequency, TF over GST control)"
same,binding signal,ETV2,"1.3 fold enrichment (6-mer frequency, TF over GST control)"
same,binding signal,ELF3,"1.35 fold enrichment (6-mer frequency, TF over GST control)"
same,binding signal,CRX,"1.24 fold enrichment (6-mer frequency, TF over GST control)"
same,binding signal,ETV1,"1.42 fold enrichment (6-mer frequency, TF over GST control)"
